Screening data deposited in PubChem BioAssay by National Center for Advancing Translational Sciences (NCATS).
Pf Dd2 growth: qHTS Primary assay for Inhibitors of Plasmodium falciparum Dd2 growth in vitro; P. falciparum Dd2 growth, SYBR Green, 72 h; AID 1347417, 2020; 120,000 tested, 4.3% active; Potency, µM (doses to about 28.9 µM), hits mostly inhibitors; active = well fitted inhibition curve with a large enough effect; note: nearly all actives have a fitted effect of over 65% in size
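Readout: SYBR Green fluorescence, 485 nm excitation, 535 nm emission, after ~16 h lysis at 37C. Before that, Dd2-infected red cells (2.5% hematocrit) grew 72 h with compound, 29 uM top final concentration.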
Each line names hits and unclear results; the compound was inactive in the other large screens. The sample as a whole holds a higher share of hits than the screen did.

O=C1NC(C(=O)Nc2ccccc2)Cn2cccc21 (stereo not drawn)	none
Cc1ccc(NC(=O)[C@H](CSCc2ccccc2)N2Cc3ccccc3C2=O)cc1	none
CCc1ccc(OCC(=O)NCC(c2ccc(Cl)cc2)N2CCOCC2)cc1 (stereo not drawn)	Pf Dd2 growth 11µM
Cc1ccc(-c2nn3c(=O)cc(CN4CCN(C(=O)COc5ccc(C)c(C)c5)CC4)nc3s2)cc1	none
CCOCC(=O)Nc1ccc2ncnc(N3CCCCC3)c2c1	none
O=C(NCc1ccccc1)c1ccc(CSc2nc3cccnc3n2Cc2ccccc2)cc1	none
NC(=O)CCN1CCc2onc(-c3ccccc3F)c2C1	none
CC(=O)N1Cc2ccccc2CC2(CCN(Cc3ccncc3)C2)C1 (stereo not drawn)	none
CCOc1ccc(CN2C[C@@H](COC)[C@H](C(=O)N(C)C)C2)cc1	none
Fc1ccc(-c2cnc([C@@H]3COCCN3Cc3ccncc3)[nH]2)cc1	none
COc1ccc(OC)c(NC(=O)CSC2=Nc3ccccc3C3=NC(CCC(=O)NCc4ccccc4)C(=O)N23)c1 (stereo not drawn)	Pf Dd2 growth 12.6µM
OCC1CN(c2ccncn2)CC12CCN(Cc1cccc(F)c1F)CC2 (stereo not drawn)	none
COc1ccc(-c2nn3c(=O)cc(CN4CCN(C(=O)COc5ccc(F)cc5)CC4)nc3s2)cc1	none
OC(COc1ccccc1-c1ccncc1)CN1CCOCC1 (stereo not drawn)	none
COc1ccc(Cn2c(SCc3ccc(C(=O)NCCc4ccccc4)cc3)nc3cccnc32)cc1	Pf Dd2 growth 13µM
CNCc1cn(C[C@H]2CC3CCN2C[C@@H]3C(=O)N(C)C)nn1 (stereo partly drawn)	none
COc1cccc(CN2C(=O)OC3(CCN(Cc4ccncc4)CC3)C2(C)c2cccnc2)c1 (stereo not drawn)	none
Cc1ccc(CN2CCCC(c3nc(C(C)C)no3)CCNC(=O)CC2)o1 (stereo not drawn)	none
O=C(NC1CCCN(c2cc(N3CCCC3)ncn2)C1)c1ccsc1 (stereo not drawn)	none
COc1ccccc1-c1nnc2n1C(C(=O)N(C)C)CC2 (stereo not drawn)	none
Cc1ccc(NC(=O)N2CCc3c(c4ccccc4n3C)C2)cc1	none
Cc1noc(C)c1S(=O)(=O)N1CC(n2cc(C(=O)NCc3ccncc3)nn2)C1	none
COc1ccc(-c2[nH]nc3ncc(-c4ccc(C)cc4)nc23)cc1F	Pf Dd2 growth 13µM
COc1ccc(-c2n[nH]c3c2CC(=O)N(CC2CC2)C3)cc1OC	none
COC[C@@H]1CN(C(=O)c2ccoc2C)C[C@H]1c1nc(C)no1	none
CN(c1ccccc1)c1ccc2nnc(-c3cc(C(=O)NCCc4ccccc4)ccn3)n2n1	Pf Dd2 growth 8.9µM
O=C(NCCCN1CCCCCC1)c1ccc(CC2CCN(C(=O)C3CC3)CC2)cc1	none
CCOC(=O)c1c(NC(=O)c2ccc(S(=O)(=O)N3CCC(C)CC3)cc2)sc2c1CCN(CC)C2	Pf Dd2 growth 8.91µM
CNC(=O)[C@H]1C[C@H](Oc2ccccc2)CN1C(=O)c1ccc2ccccc2n1	none
CC(CNC(=O)C1CCC(=O)N(C2CC2)C1)(c1ccccc1)c1ccccc1 (stereo not drawn)	none
COc1cccc(S(=O)(=O)N2C[C@@H](F)C[C@H]2C(=O)N2CCCCC2)c1	none
O=C(c1ccoc1)N1CCC2(CC1)CN(Cc1ccccc1)CC2CO (stereo not drawn)	none
COc1cccc(CN2C(=O)OC3(CCN(C(=O)CCc4cccnc4)CC3)C2(C)c2cccnc2)c1 (stereo not drawn)	none
CCOc1ccccc1CNC(=O)c1ccc2c(c1)N(Cc1ccc(C)cc1)CCS2	none
O=C1CC2(CCN(Cc3cccnc3)CC2)Oc2ccccc2N1	none
Cc1nc(CC2CCN(C(=O)c3ccccc3)CC2)n[nH]1	none
COCc1noc(CCNC(=O)c2ccc(C)c(N3CCNC3=O)c2)n1	none
CCc1noc(-c2cn(C3CCN(C(=O)c4ccc(C)c(C)c4)CC3)nn2)n1	none
COCCS(=O)(=O)c1ncc(CN2CC[C@@H]3CCCC[C@H]3C2)n1Cc1ccccc1	Pf Dd2 growth 6.31µM
O=C(CC1N=C2c3ccccc3N=C(SCC(=O)Nc3ccc(F)cc3)N2C1=O)NCc1cccs1 (stereo not drawn)	none
CCOc1ccc(NC(=O)CSC2=Nc3ccccc3C3=NC(CCC(=O)NCc4ccccc4)C(=O)N23)cc1 (stereo not drawn)	none
CCC(Nc1ccc(-c2nc(-c3ccco3)no2)cc1[N+](=O)[O-])c1ccccc1 (stereo not drawn)	Pf Dd2 growth 10µM
Cc1cccc(-n2nc(C)c(CCC(=O)N3CCSCC3)c2Oc2ccccc2)c1	none
Cc1ccc(C)c(NS(=O)(=O)c2ccc3c(c2)n(C)c(=O)n3C)c1	none
Cc1ccc(C(=O)Nc2ccc(S(=O)(=O)N(Cc3ccccc3)c3ccccc3)cc2)cc1	none
COc1cccc(CC(=O)N2CCC([C@H]3[C@@H](OC)C(=O)N3C(C)C)CC2)c1	none
CN(C)C(=O)c1cccnc1CCC1COc2ccccc2O1 (stereo not drawn)	none
COC(=O)c1ccccc1NC(=O)Cc1noc2ccc(C)cc12	none
CCN1CCSc2ccc(C(=O)NCc3ccc(OC(C)C)cc3)cc21	none
CCCCN(CCCC)CC(O)Cn1cc(/C=C/C(=O)c2ccccc2)c2ccccc21 (stereo not drawn)	Pf Dd2 growth 0.89µM
COCCc1noc([C@@H]2CN(Cc3cccc(OC)n3)C[C@H]2CO)n1	none
Cc1cc(C)n(-c2nnc(Nc3ccc(C)c(Cl)c3)c3ccccc23)n1	none
Cc1ccc(CN2C(=O)[C@@H]3C[C@@H](O)CN3C3(CN(Cc4ccccc4Cl)C3)C2=O)o1	none
O=C(NC1CCN(c2cc(-c3ccccc3)[nH]n2)CC1)c1ccsc1	none
COc1ccccc1OCC(=O)NCC(c1ccc(Cl)cc1)N1CCOCC1 (stereo not drawn)	none
O=C(N[C@H]1CCCNC1=O)C1=C[C@@H](NC(=O)c2cccnc2)[C@@H](O)[C@H](O)C1	none
Cc1c(C(=O)Nc2ccc(Br)cc2F)oc2ccc(S(=O)(=O)N3CCC4(CC3)OCCO4)cc12	Pf Dd2 growth 13µM
CNC(=O)[C@@H]1C[C@H](Oc2ccccc2)CN1C(=O)Nc1ccccc1	none
N#Cc1ccc(CN2CCC(N3CCNC3=O)CC2)cc1	none
O=C(c1ccoc1)N1CCC(Oc2ccccc2)C1 (stereo not drawn)	none
CC(C)CCC(=O)N1CCC2(CC1)CC(O)CCO2 (stereo not drawn)	none
COc1ccc([C@@H](NC(=O)c2ccc3ncsc3c2)C2CC(O)C2)cn1 (stereo partly drawn)	none
COc1cc(C)ccc1OCc1cc(C(=O)NCc2n[nH]c3c2CCC3)no1	none
Cn1cc(S(=O)(=O)c2ccccc2)c(=O)c2cc(F)c(N3CCCC3)cc21	none
CC1(C)[C@H](Cc2cc(COc3ccccc3)on2)C[C@@H]1NC1CCC1	Pf Dd2 growth 11.2µM
O=C(CC1COCCN1C(=O)c1cc(F)ccc1F)NCc1cccnc1 (stereo not drawn)	none
Cn1cc(CN2C[C@H](C(=O)Nc3nccs3)C[C@@H]2c2cccc(C(F)(F)F)c2)cn1	none
CN(C)C(=O)c1ccc(-c2ncc3c(n2)OCCN(CC2CC2)C3=O)cc1	none
CCN(C(=O)Cn1c(=O)n(-c2ccccc2)c(=O)c2ccc(C(=O)NCc3ccc4c(c3)OCO4)cc21)c1cccc(C)c1	Pf Dd2 growth 7.08µM
O=C(c1cccc(F)c1)N1CCN2C(=O)N(C3CCCCC3)C(=O)[C@@H]2C1	none
NC(=O)NCC(=O)N1CCc2c(cccc2S(=O)(=O)N2CCOCC2)C1	none
